Pf Dd2 growth: Plasmodium falciparum Dd2 growth inhibition. P. falciparum Dd2 growth, SYBR Green, 72 h. Potency, µM (titrated, usually from 28.9 µM), for the others: top-dose activity, negative = inhibition, actives largely listed as inhibitors. 120,000 compounds, 4.3% hits; active = well fitted inhibition curve with a large enough effect;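 note: plate controls were DMSO vehicle for no effect and reference drug for full effect; nearly all actives have a fitted effect of over 65% in size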
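Infected erythrocytes (Dd2, 0.3% parasitemia, 2.5% hematocrit final) are added to compound in RPMI-1640/Albumax II medium, grown 72 h at 37C in low oxygen, then lysed with saponin/Triton-X containing SYBR Green and read by fluorescence.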
Starred values were filed as active, the others as inactive; i = inactive; ! = a repeat was not active; [ ] = dose if it differs, or a comment. Many of the other results were omitted from the sample, so hits are more common in it than they were. Potency is the fitted concentration of half-maximal effect.

SMILES	Pf Dd2 growth
COCC(=O)NC[C@H]1OC[C@@H](NCc2ccc(C)cc2)[C@@H]1O	10.8%[44.1 µM]
CCC1(O)CCCN(C(=O)c2cc(COc3ccccc3OC)[nH]n2)C1 (configuration not stated)	-5.3%
COCCc1nncn1C1CCNCC1	2.2%
CCOc1ccc(CC(=O)N2CCCN(C(=O)C3CC3)c3ccccc32)cc1	i
CC1=C[C@@H](CNC2CCN(C)CC2)[C@H](C(C)C)C[C@H]1Cc1nc2ccc(F)cc2[nH]1	-21.8%[44.1 µM]
O=C(Cn1nc2n(c1=O)CCCCC2)Nc1ccc(F)cc1	17.8%
O=C1NC2(CCCN(Cc3ccc(C(F)(F)F)cc3)C2)COc2ccccc21 (configuration not stated)	11.2µM*!
CC(=O)N1CCC2(CC1)CN(C(=O)c1ccc(Cl)cc1)CCO2	3.6%
O=C(CN1C(=O)CCC1=O)N1CCC(CCOc2ccccc2F)C1 (configuration not stated)	i
Cc1ccc(S(=O)(=O)N(C)CC2CCOCC2)cc1C	5.5%
O=C(NCc1cccnc1Oc1ccc(F)cc1F)c1cc(C2CC2)[nH]n1	-18.2%
O=C(NCc1cccs1)c1nc(-c2cccnc2)c2cnccn12	11.2µM*
CCOc1ccc(C(=O)N[C@H]2CC[C@H]2NC2CCOCC2)cc1Cl	-23.6%
COCCN1CC(CO)C2(CCN(C(=O)c3ccccc3)CC2)C1 (configuration not stated)	-7.0%
CCc1ccc(NC(=O)CSc2nccn2-c2cccc(C)c2C)cc1	23.7%
Cc1ccc(C(=O)N2CCn3c(nn(-c4ccc(F)cc4F)c3=O)C2)cc1	11.7%
O=C(/C=C/c1cn(CC(O)CN2CCCCCC2)c2ccccc12)c1ccccc1 (configuration not stated)	10µM*
Cc1ccc(C2=NC3(CCN(C(=O)c4ccc(C)s4)CC3)ON2)cc1	-11.4%
CC(C)Cc1nc(CN(C)C(=O)C2CCOc3ccccc3C2)no1 (configuration not stated)	-8.3%
CCOC(=O)C1CCN(c2c(C(=O)c3ccc(OC)cc3)cnc3ccccc23)CC1	8.91µM*
COc1ccc(-n2nc(C3CCN(Cc4ccc(F)cc4)CC3)[nH]c2=O)cc1	i
Cc1cccc(C(=O)N2CCc3cc(CNC(=O)c4ccc(Br)o4)ccc32)c1	1.26µM*
CCc1cc(=O)n(CC(=O)Nc2cc(OC)c(OC)c(OC)c2)c(-c2ccccc2)n1	11.2µM*
Cc1ccc(/C=C/c2nc3ccccc3[nH]2)cc1	10µM*
Cn1ncc(N2CCN(CC3(O)CCCNC3)CC2)cc1=O (configuration not stated)	-2.7%
SMILES	Pf Dd2 growth
FC(F)(F)CN1C2CCC1CN(c1nnnn1-c1ccccc1)C2	21.6%
C[S+](=O)([O-])NCCn1ccc2cc(OC3CCN(C(=O)C4CCCC4)CC3)cnc21	i
O=C1CN(C(=O)Nc2ccccc2Cl)C(c2ccccc2)c2c(sc3c2CCCC3)N1 (configuration not stated)	10µM*
COc1cccc(N2C(=O)NC(=NC3CCCCC3)C23CCN(Cc2ccccc2)CC3)c1	-19.4%
O=C(c1cccc(OC2CN(C3CCCCCC3)C2)c1)N1CCOCC1	-2.4%
F[C@@H]1CN(C2CCOCC2)C[C@@H]1OCc1nc2ccccc2[nH]1	35.7%[44.1 µM]
CC(C)(C)C1CCc2c(sc(NC(=O)c3ccco3)c2C(=O)Nc2ccccc2Cl)C1 (configuration not stated)	56.4%
O=C([C@H]1C[C@H](Oc2cccnc2)CN1S(=O)(=O)Cc1ccccc1F)N1CCOCC1	-17.0%
O=C(c1ccncc1)N1CCC(N2C(=O)C(OCC3CC3)C23CCOCC3)CC1 (configuration not stated)	20.1%
Cc1ccccc1NC(=O)Cn1c(=O)n(CCCC(=O)NCc2ccc3c(c2)OCO3)c(=O)c2ccccc21	22.2%
Cc1ccc(CCNC(=O)c2ccc(Nc3nc4ccccc4n4nnnc34)cc2)cc1	-1.1%
CCc1nc2c(c(-c3ccc(Cl)cc3)n1)CN([S+](C)(=O)[O-])CC2	-19.0%[44.1 µM]
Cn1cccc1C(=O)N1CCCN(C(=O)C2CC2)C(c2ccccc2)CC(=O)NCC1 (configuration not stated)	-3.0%
COc1cccc([S+](=O)([O-])N2CC(Oc3ccc(F)c(C)c3)C2)c1	i
CCN1c2cc(C(=O)Nc3ccc(Cl)c(Cl)c3)ccc2C(=O)N2CCCCC21 (configuration not stated)	-8.1%
CC(=O)c1cc(CN2CCC3(CC2)C(C(=O)O)CC(=O)N3C)n(C)c1 (configuration not stated)	-8.5%
O=C(NC1CCCCC1)N1C[C@@H]2C[C@H](C1)c1c(-c3ccc4ccccc4c3)ccc(=O)n1C2	-17.0%
COc1cc(F)cc(-c2cnc3[nH]cc(CC(=O)NCc4cccnc4)c3c2)c1	i
Cc1ccccc1Cn1nnc2c(=O)[nH]c(C3CCCN(C(=O)c4ccc(C(C)(C)C)cc4)C3)nc21 (configuration not stated)	8.91µM*

Source: PubChem BioAssay (National Center for Advancing Translational Sciences (NCATS))
